Measurements: PubChem BioAssay (EPA / NIEHS)
Active and inactive are the calls of the source. How the source made its calls: active means hit-call score of the fitted dose curve at least 0.9, where 1 is the maximum; inactive means score below 0.9.

assay: Tanguay_ZF_120hpf_BRN: Oregon State University Tanguay Lab 120 Hour Post-fertilization zebrafish Assay for Brain Region Malformation (AID 2284402)
Experimental: Tanguay_ZF_120hpf is a whole embryo, multiplexed endpoint assay using zebrafish larvae exposed for 120 hours post fertilization on a 96-well plate.Tanguay_ZF_120hpf_BRN is one of one assay component(s) measured or calculated from the Tanguay_ZF_120hpf assay. It is designed to make measurements of zebrafish development as detected with brightfield microscopy of developing zebrafish embryos.Data from the assay component Tanguay_ZF_120hpf_BRN was analyzed into 1 assay endpoints. This assay endpoint, Tanguay_ZF_120hpf_BRN, was analyzed in the positive analysis fitting direction relative to DMSO as the negative control and baseline of activity. Using a type of morphology reporter, gain-of-signal activity can be used to understand changes in developmentals as they relate to the whole embryo. To generalize the intended target to other relatable targets, this assay endpoint is annotated to the zebrafish development intended target family, where the subfamily is brain morphogenesis.
Zebrafish husbandry: Tropical 5D wild-type adult zebrafish were housed in at an approximate density of 1000 per 100 gallon tank at the Sinnhuber Aquatic Research Laboratory, Oregon State University, Corvallis, OR. Each tank was kept at standard laboratory conditions of 28C on a 14-h light/10-h dark photoperiod in fish water consisting of reverse osmosis water supplemented with a commercially available salt (Instant Ocean). Spawning funnels were placed into the tanks the night prior, and embryos were collected and staged. To increase bioavailability, the chorion was enzymatically removed using pronase (63.6mg/ml, >/= 3.5U/mg, Sigma-Aldrich: P5147) at 4 hours post fertilization (hpf) using a custom automated dechorionator.Chemical exposures: Six hpf dechorionated embryos were placed 1 embryo per well in a 96-well plate prefilled with 90 ul of EM using automated embryo placement systems (AEPS). Ten microliters of each row of dilution plate 2 was added to 2 exposure plates. The final DMSO concentration used was 0.64% (vol/vol). Thirty-two embryos were also exposed to 5uM trimethyltin chloride (positive control). Plates were sealed to prevent evaporation and foil covered to reduce light exposure and kept in a 28C incubator. Embryos were statically exposed until 120 hpf. At 24 hpf, embryos were assessed for photomotor response using a custom photomotor response analysis tool (PRAT) and for developmental toxicity endpoints (MO24: mortality at 24 hpf, DP: developmental progression, SM: spontaneous movement, and NC: notochord distortion). At 120 hpf, locomotor activity was measured using Viewpoint Zebralab and assessed for 13 endpoints. Zebrafish acquisition and analysis program (ZAAP), a custom program designed to inventory, acquire, and manage zebrafish data, was used to collect developmental endpoints as either present or absent (i.e., binary responses were recorded). If mortality occurred for an embryo (at either 24 or 120 hpf), the non-mortality endpoints were not measured.

Row | Compound | outcome
1 | O=C(O)C(F)(F)OC(F)(F)C(F)(F)OC(F)(F)F | inactive
2 | COC(=O)C(F)(F)C(F)(F)OC(F)(C(F)(F)F)C(F)(F)OC(F)=C(F)F (centres undefined) | inactive
3 | O=S(=O)(F)C(F)(F)C(F)(F)C(F)(F)C(F)(F)C(F)(F)C(F)(F)C(F)(F)C(F)(F)F | inactive
4 | C=CC(=O)OCC(F)(F)C(F)F | inactive
5 | OCC(F)(F)OC(F)(F)C(F)(F)OC(F)(F)C(F)(F)OC(F)(F)F | inactive
6 | OCC(F)(F)OC(F)(F)C(F)(F)OC(F)(F)CO | inactive
7 | OCC(F)(F)OC(F)(F)C(F)(F)OC(F)(F)C(F)(F)OC(F)(F)CO | inactive
8 | O=C(O)C(F)(F)OC(F)(F)C(F)(F)OC(F)(F)C(=O)O | inactive
9 | NC(=O)C(F)(F)C(F)(F)F | inactive
10 | O=C(O)C=CC(F)(C(F)(F)F)C(F)(F)F | inactive
11 | O=C(O)C(F)(OC(F)(F)C(F)(F)C(F)(F)F)C(F)(F)F (centres undefined) | inactive
12 | O=C(O)C(F)(F)C(F)(F)C(=O)O | inactive
13 | CC(O)C(F)(F)C(F)(F)F (centres undefined) | inactive
14 | FC(F)(F)C(F)(C(F)(F)F)C(F)(F)C(F)(F)CC1CO1 (centres undefined) | inactive
